For assay [1], the target named is Ribosomal protein S6 kinase alpha-6 (Homo sapiens) (UniProt Q9UK32). Conditions: at 1 µM.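 Also: each value is a mean inhibition of RSK4 from a GSK PKIS panel screen.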
In assay [2] the target is T1, Serine/threonine-protein kinase Sgk1 (Homo sapiens) (UniProt O00141).
T1 sequence (whole entry): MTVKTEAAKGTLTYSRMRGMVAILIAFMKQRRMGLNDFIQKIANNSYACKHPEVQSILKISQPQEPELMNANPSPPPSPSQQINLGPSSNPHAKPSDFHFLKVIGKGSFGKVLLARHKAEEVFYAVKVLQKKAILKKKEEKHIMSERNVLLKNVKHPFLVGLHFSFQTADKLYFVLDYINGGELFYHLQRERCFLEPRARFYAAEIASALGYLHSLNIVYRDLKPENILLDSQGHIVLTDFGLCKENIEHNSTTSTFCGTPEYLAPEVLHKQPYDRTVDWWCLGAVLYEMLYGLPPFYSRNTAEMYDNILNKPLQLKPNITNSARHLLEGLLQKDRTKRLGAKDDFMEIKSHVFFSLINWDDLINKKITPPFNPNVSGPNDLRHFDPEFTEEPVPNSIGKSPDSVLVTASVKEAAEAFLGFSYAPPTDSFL
Conditions: at 0.1 µM.

For assay [3], the target named is T1, Serine/threonine-protein kinase Sgk1 (Homo sapiens). Conditions: at 1 µM.
For assay [4], the target named is T2, Serine/threonine-protein kinase Sgk2 (Homo sapiens) (UniProt Q9HBY8).
T2 sequence (whole entry): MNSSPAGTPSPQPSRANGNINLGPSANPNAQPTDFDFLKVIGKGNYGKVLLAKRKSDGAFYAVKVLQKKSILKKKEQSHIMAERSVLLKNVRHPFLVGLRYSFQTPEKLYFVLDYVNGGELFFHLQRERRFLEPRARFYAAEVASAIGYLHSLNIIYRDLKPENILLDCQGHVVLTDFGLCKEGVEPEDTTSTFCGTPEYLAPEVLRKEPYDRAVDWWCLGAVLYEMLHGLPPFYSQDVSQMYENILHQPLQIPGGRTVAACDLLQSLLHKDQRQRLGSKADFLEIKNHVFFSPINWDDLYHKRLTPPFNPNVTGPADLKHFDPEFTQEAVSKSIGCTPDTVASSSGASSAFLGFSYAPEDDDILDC
Conditions: at 0.1 µM.

Assay [5] addresses T2, Serine/threonine-protein kinase Sgk2 (Homo sapiens). The conditions noted are these: at 1 µM.
Assay [6] deals with T3, Serine/threonine-protein kinase Sgk3 (Homo sapiens) (UniProt Q96BR1).
T3 sequence (whole entry): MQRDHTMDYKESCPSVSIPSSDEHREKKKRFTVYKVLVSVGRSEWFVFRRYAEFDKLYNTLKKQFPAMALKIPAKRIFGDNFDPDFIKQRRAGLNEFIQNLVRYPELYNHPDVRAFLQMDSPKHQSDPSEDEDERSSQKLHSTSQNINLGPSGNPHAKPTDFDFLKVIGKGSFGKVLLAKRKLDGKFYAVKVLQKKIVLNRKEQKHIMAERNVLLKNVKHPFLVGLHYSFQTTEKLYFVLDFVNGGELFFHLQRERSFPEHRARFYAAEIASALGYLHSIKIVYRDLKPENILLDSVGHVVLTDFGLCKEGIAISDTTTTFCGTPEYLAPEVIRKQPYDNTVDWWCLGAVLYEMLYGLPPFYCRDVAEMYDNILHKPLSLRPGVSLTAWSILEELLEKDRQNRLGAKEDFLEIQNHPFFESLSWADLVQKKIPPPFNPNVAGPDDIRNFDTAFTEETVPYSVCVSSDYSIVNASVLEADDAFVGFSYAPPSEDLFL
Conditions: at 0.1 µM.

Assay [7] has as its target T3, Serine/threonine-protein kinase Sgk3 (Homo sapiens). Conditions: at 1 µM.
For assay [8], the target named is 5'-AMP-activated protein kinase catalytic subunit alpha-1 (Homo sapiens) (UniProt Q13131). Conditions: at 0.1 µM.
For assay [9] the target is unchanged. Conditions: at 1 µM.
Assay [10] concerns the target 5'-AMP-activated protein kinase catalytic subunit alpha-2 (Homo sapiens) (UniProt P54646). Conditions: at 0.1 µM.
For assay [11] the target is unchanged. The conditions noted are these: at 1 µM.
In assay [12] the target is T4, NUAK family SNF1-like kinase 1 (Homo sapiens) (UniProt O60285).
T4 sequence (whole entry): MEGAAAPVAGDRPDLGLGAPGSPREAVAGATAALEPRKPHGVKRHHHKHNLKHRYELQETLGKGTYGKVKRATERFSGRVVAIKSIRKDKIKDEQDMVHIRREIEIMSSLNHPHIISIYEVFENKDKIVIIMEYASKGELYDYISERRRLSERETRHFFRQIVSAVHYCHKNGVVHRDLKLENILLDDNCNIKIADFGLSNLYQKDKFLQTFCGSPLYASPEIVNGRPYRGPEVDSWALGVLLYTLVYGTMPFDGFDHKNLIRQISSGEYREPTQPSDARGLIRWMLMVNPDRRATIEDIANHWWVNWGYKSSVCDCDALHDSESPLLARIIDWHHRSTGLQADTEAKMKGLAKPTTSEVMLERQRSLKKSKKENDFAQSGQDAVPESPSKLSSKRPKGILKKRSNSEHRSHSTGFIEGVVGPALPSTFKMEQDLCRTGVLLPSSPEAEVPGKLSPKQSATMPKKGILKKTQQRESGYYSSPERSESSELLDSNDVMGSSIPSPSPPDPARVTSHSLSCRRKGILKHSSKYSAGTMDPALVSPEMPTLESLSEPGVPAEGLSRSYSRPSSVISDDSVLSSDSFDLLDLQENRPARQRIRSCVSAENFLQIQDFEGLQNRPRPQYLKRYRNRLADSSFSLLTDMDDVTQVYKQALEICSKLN
Conditions: at 0.1 µM.

Assay [13] has as its target T4, NUAK family SNF1-like kinase 1 (Homo sapiens). Conditions: at 1 µM.
In assay [14] the target is T5, Serine/threonine-protein kinase BRSK1 (Homo sapiens) (UniProt Q8TDC3).
T5 sequence (whole entry): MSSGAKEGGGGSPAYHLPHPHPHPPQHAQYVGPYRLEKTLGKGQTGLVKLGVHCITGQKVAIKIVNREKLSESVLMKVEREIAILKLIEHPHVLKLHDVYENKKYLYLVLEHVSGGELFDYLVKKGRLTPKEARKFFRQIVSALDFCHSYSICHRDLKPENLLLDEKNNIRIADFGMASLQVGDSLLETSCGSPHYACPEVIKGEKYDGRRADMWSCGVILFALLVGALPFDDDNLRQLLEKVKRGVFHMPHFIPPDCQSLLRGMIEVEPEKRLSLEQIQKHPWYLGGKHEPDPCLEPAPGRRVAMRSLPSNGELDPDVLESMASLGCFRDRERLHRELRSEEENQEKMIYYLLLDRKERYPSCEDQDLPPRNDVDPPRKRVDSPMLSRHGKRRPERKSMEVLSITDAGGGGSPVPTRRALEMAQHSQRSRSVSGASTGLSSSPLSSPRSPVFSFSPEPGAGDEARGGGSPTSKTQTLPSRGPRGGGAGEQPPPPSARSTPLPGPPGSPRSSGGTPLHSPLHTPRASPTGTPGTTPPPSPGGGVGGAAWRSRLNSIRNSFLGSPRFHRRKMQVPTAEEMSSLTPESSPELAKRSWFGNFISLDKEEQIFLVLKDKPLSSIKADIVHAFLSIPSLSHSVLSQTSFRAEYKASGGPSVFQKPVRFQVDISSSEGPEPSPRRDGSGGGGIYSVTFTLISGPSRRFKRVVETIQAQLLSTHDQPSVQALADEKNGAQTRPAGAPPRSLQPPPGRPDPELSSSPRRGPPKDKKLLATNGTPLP
The conditions noted are these: at 0.1 µM.

In assay [15] the target is T5, Serine/threonine-protein kinase BRSK1 (Homo sapiens). The conditions noted are these: at 1 µM.
In assay [16] the target is T6, Serine/threonine-protein kinase BRSK2 (Homo sapiens) (UniProt Q8IWQ3).
T6 sequence (whole entry): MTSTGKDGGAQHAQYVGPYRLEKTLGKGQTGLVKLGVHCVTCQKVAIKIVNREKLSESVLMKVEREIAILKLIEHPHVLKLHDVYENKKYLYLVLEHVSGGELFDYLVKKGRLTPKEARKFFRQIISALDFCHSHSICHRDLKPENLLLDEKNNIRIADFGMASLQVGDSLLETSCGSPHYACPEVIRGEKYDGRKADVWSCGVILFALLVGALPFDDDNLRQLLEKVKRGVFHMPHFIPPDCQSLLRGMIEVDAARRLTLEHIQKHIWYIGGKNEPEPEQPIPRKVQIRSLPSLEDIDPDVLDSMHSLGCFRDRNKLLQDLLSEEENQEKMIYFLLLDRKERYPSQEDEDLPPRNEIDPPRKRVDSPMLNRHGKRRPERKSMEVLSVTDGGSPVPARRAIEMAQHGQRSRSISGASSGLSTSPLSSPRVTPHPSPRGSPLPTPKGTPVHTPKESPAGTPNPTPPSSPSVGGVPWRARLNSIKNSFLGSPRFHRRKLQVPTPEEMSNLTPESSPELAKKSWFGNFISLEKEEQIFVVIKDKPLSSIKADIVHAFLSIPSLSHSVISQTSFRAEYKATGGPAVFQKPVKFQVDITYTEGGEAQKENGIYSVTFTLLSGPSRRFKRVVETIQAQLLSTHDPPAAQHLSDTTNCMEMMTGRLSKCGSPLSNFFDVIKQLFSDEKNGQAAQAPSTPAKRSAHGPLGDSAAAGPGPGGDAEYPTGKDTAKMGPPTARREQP
The conditions noted are these: at 0.1 µM.

The target in assay [17] is T6, Serine/threonine-protein kinase BRSK2 (Homo sapiens). Conditions: at 1 µM.
The target in assay [18] is Calcium/calmodulin-dependent protein kinase type 1D (Homo sapiens) (UniProt Q8IU85). The conditions noted are these: at 0.1 µM.
Assay [19] has the same target. Conditions: at 1 µM.
The target in assay [20] is Calcium/calmodulin-dependent protein kinase type II subunit alpha (Homo sapiens) (UniProt Q9UQM7). The conditions noted are these: at 0.1 µM.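 Also: reported values are averages (mean inhibition of CAMK2A).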

This is an account of results in ChEMBL document CHEMBL1961873, “Compounds: GSK PKIS; Assays: Nanosyn kinase panel” (2012).

The structures appear in SMILES notation.

Chain of Calcium/calmodulin-dependent protein kinase type II subunit alpha (Homo sapiens) (Q9UQM7 whole entry): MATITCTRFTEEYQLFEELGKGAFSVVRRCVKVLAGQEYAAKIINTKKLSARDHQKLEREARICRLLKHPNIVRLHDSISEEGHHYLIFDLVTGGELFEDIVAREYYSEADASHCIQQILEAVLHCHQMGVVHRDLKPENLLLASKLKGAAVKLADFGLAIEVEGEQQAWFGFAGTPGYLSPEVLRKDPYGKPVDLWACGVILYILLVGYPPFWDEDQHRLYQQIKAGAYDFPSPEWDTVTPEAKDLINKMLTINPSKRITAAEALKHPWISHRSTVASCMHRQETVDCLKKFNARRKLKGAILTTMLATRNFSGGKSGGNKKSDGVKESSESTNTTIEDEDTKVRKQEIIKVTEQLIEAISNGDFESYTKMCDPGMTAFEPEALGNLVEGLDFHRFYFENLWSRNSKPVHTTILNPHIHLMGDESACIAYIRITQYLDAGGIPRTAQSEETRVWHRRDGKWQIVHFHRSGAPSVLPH
Chain of Ribosomal protein S6 kinase alpha-6 (Homo sapiens) (Q9UK32 whole entry): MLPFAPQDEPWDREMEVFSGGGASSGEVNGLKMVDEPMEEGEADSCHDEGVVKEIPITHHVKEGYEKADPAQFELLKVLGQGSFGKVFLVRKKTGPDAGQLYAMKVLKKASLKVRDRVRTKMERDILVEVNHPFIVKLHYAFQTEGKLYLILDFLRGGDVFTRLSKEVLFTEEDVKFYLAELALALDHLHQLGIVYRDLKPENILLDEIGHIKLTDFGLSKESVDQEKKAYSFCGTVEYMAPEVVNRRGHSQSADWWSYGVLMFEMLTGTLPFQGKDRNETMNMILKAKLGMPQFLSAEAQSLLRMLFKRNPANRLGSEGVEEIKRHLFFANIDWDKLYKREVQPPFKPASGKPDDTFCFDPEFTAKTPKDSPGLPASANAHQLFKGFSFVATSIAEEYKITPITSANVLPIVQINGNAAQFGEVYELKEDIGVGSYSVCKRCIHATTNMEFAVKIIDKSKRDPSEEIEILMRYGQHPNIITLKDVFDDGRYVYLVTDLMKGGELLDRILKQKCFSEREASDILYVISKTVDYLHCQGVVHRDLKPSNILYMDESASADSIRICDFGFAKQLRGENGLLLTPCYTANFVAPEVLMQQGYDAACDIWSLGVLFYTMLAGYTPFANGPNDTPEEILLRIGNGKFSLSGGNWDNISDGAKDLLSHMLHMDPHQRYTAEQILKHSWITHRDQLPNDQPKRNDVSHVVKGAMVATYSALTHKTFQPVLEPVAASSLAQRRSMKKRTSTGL
Chain of Calcium/calmodulin-dependent protein kinase type 1D (Homo sapiens) (Q8IU85 whole entry, looked up): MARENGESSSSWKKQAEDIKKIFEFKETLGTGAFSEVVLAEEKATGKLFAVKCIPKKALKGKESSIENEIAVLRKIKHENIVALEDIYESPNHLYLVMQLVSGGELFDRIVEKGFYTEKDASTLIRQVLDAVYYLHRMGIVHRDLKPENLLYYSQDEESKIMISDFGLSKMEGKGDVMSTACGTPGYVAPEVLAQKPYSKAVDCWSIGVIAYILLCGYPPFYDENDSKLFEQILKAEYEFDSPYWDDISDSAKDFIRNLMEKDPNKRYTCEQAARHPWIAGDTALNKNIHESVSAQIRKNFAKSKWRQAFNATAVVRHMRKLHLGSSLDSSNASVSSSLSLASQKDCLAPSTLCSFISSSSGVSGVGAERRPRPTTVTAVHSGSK
Chain of 5'-AMP-activated protein kinase catalytic subunit alpha-2 (Homo sapiens) (P54646 whole entry, looked up): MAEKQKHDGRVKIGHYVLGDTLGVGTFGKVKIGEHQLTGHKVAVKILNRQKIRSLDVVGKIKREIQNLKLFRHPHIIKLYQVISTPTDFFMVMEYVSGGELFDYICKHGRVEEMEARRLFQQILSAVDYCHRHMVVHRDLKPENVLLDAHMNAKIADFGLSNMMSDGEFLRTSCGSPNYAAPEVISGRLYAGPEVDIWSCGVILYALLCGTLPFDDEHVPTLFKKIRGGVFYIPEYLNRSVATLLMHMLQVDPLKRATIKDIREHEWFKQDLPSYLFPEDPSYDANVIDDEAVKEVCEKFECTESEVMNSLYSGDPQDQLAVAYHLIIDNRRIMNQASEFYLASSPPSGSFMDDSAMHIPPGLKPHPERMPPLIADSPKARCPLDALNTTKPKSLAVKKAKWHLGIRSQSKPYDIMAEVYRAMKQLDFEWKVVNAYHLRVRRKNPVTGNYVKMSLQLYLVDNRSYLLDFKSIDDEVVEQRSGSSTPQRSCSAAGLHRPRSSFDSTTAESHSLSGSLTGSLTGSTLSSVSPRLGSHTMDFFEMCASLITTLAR
Chain of 5'-AMP-activated protein kinase catalytic subunit alpha-1 (Homo sapiens) (Q13131 whole entry, looked up): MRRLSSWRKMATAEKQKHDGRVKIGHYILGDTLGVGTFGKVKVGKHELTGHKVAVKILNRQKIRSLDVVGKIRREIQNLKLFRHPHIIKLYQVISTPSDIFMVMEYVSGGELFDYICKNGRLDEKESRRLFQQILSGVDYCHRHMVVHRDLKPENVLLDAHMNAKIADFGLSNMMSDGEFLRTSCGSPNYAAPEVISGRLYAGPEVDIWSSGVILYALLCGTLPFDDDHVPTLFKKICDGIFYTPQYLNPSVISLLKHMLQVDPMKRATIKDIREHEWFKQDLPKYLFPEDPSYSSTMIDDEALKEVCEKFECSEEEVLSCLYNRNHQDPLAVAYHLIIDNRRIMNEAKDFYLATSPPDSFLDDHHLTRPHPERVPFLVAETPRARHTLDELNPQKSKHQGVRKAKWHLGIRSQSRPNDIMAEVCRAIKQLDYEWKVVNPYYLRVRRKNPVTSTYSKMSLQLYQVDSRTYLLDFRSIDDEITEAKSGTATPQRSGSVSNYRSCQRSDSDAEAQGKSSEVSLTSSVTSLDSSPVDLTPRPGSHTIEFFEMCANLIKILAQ

Broadly, the inhibition is the drop in the measured response relative to a control, in per cent. In the case of `Cc1nc(-c2ccccc2)n2nc(NCCCN3CCOCC3)ncc12`, the inhibition in [1] worked out at 12.8%; in [2], 2.86%; in assay [3], 2.79%; in [4], 2.32%; in assay [5] it was 0.65%; in assay [6], 0.22%. Besides, the inhibition in assay [7] is 1.99%; in assay [8], 2.89%; in assay [9], 6.04%; in assay [10], 3.08%; in [11] it was 4.91%; in assay [12], 0.66%. Further, the inhibition was 20.3% in assay [13]; 1.1% in [14]; -0.76% in [15]; 1.22% in [16]; 2.49% in assay [17]; 1.67% in assay [18]. The inhibition was found to be 2.49% in assay [19] and 2.42% in assay [20].

Take `Cc1ccc2c(-c3ccnc(Nc4cccc(C(F)(F)F)c4)n3)c(-c3ccccc3)nn2n1`: the inhibition in [1] was 2.56%; in [2], 2.23%; in assay [3], 3.64%; in [4] it was 5.64%; in assay [5] it was -0.25%; in [6] it was 3.07%. Besides, the inhibition in assay [7] is 4.11%; in assay [8] it was 0.65%; in [9], 2.66%; in [10], 5.96%; in [11], 3.47%; in [12], 4.18%. Further, the inhibition is 5.3% in assay [13]; 2.22% in assay [14]; 1.34% in assay [15]; 1.33% in [16]; 3.25% in assay [17]; 0.64% in [18]. In addition, the inhibition in assay [19] turned out to be 2.72%; in assay [20] it was 2.64%.

Consider `CN(C)C(=O)O[C@H]1CN[C@H](C#Cc2cc3ncnc(Nc4ccc(OCc5cccc(F)c5)c(Cl)c4)c3s2)C1`, for which the inhibition was 1.62% in assay [1]; 0.38% in assay [2]; 1.38% in assay [3]; 0.9% in assay [4]; -0.85% in assay [5]; 0.13% in [6]. For the same compound, the inhibition was 0.86% in [7]; 2.01% in assay [8]; 2.18% in [9]; 1.83% in assay [10]; 3.32% in [11]; 1.87% in [12]. Moreover, the inhibition in assay [13] was 1.59%; in assay [14], 2.39%; in assay [15], 3.13%; in assay [16], 2.38%; in assay [17], 2.85%; in assay [18], 0.05%. Besides, the inhibition in assay [19] turned out to be 0.1%; in assay [20] it was 2.54%.
